# Screens: PubChem, several laboratories
# The list is not random: actives were taken first. Their share in the collection is about 2.3%.
# UBC13 inh – blocks human UBC13 polyubiquitin chain formation; P61088; TR-FRET; inhibition, % at 20 µM; hit rate 0.47% among 330,000; AID 485273; in the data active = inhibition above about 45%, passing the limit was not always enough
# MEKK2 WT-MEK5 – raises or lowers MEK5 binding to wildtype human MEKK2 PB1 domain; Q9Y2U5; bead flow cytometry, Alexa488-MEK5 binding to MEKK2 WT; actives lie on both sides; binding response (% of control), % at 10 µM; hit rate 1.1% among 290,000; AID 1531; in the data active = binding response below about 67% or above about 130%
# MEKK2 mut-MEK5 – signal of MEK5 binding to mutant human MEKK2 PB1 domain; bead flow cytometry, Alexa488-MEK5 binding to MEKK2 mutant; percent response, % at 10 µM; hit rate 0.35% among 290,000; AID 1530; in the data active = percent response above about 24%, passing the limit was not always enough
# MEKK3 PB1 HTS – raises or lowers MEK5 binding to the human MEKK3 PB1 domain; Q99759; hit rate 1.4% among 290,000; bead-based flow cytometry, Alexa488-MEK5 binding to MEKK3; actives lie on both sides; 0 = blocked by unlabeled MEK5, 100 = vehicle; binding response (% of control), % at 10 µM;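 active = binding response more than 3 SD above or below the average of its plate-row segment, actives on both sides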;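 note: Alexa488 bead fluorescence after subtracting the streptavidin-only scavenger bead signal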
# Target sequence (Q99759 whole entry, looked up, the tested form may be a part): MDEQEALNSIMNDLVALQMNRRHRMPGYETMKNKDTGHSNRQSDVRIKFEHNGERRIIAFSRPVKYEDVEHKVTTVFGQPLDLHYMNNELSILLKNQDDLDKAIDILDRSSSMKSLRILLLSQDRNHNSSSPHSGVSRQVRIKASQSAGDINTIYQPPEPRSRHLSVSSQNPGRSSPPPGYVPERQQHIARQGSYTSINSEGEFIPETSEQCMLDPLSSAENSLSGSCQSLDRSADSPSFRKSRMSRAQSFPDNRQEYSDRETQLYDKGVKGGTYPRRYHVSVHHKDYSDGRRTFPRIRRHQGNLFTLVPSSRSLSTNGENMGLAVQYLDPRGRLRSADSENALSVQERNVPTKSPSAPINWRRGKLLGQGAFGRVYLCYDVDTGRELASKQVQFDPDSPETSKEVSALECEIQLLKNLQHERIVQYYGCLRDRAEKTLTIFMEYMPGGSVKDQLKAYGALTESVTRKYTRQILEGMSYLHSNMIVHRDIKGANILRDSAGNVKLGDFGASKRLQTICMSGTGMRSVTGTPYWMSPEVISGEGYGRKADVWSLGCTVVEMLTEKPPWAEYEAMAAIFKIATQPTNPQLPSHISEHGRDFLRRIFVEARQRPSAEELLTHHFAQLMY
# MEKK2wt confirm – raises or lowers MEK5 binding to wildtype human MEKK2, retest; shares compounds with MEKK3 PB1 HTS; bead flow cytometry, Alexa488-MEK5 binding to MEKK2 WT; actives lie on both sides; binding response (% of control), % at 10 µM; hit rate 2.4% among 5,900; AID 1892; in the data active = binding response below about 16% or above about 210%; inactive = in between
# MEKK2mut confirm – signal of MEK5 binding to mutant human MEKK2, retest. shares compounds with MEKK3 PB1 HTS. bead flow cytometry, Alexa488-MEK5 binding to MEKK2 mutant. percent response, % at 10 µM. hit rate 2% among 5,900. AID 1893; in the data active = percent response mostly above about 71%, no sharp cut-off; inactive = mostly below about 38%;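 note: higher means compound restores mutant binding toward wildtype level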
# MEKK3 confirm – confirmation of inhibitors of MEK5 binding to human MEKK3. shares compounds with MEKK3 PB1 HTS. hit rate 1.8% among 5,900. binding response (% of control), % at 10 µM. bead flow cytometry, Alexa488-MEK5 binding to MEKK3; hits give low values. AID 1894;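 active = binding response below 72% of control, or above a set upper limit, though filed actives all read lower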;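 note: lower values mean stronger disruption of MEK5 binding to MEKK3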
# Hits are given with their value; – = inactive; · = no result given; [ ] = remark or other dose.
SMILES,UBC13 inh,MEKK2 WT-MEK5,MEKK2 mut-MEK5,MEKK3 PB1 HTS,MEKK2wt confirm,MEKK2mut confirm,MEKK3 confirm
Cc1csc(SCc2ccccc2C(=O)O)n1,–,3.0[inhibitor],–,3.0[inhibitor],–,–,–
C=C(C)CN(CC)C(=O)CCc1nnc(CCCc2ccccc2)o1,–,–,–,–,·,·,·
COc1ccc(/C=C(/NC(=O)/C=C/c2ccccc2)C(=O)N2CCOCC2)cc1,–,–,–,149,–,–,–
CCCN1C(=O)c2cccc3c(N4CCCCC4)ccc(c23)C1=O,·,60[inhibitor],–,–,–,–,–
Nc1nc2c(c(=O)[nH]1)C(c1cccc3ccccc13)C1=C(N2)c2ccccc2C1=O (configuration not stated),·,–,–,–,·,·,·
COc1ccccc1C(=O)NNC(=O)C(=O)NC1CCCCC1,–,–,–,–,·,·,·
C=CCNC(=S)/N=c1/ccccn1CCC,–,–,–,75[inhibitor],–,–,–
CCOc1ccc(NC(=O)C(C)NC(=O)c2ccccc2Cl)cc1S(=O)(=O)N1CCCC1 (configuration not stated),–,·,·,·,·,·,·
CC1=NN(c2ccccc2)C(=O)/C1=C\C=C1/N(C)c2ccccc2C1(C)C,–,–,–,–,·,·,·
O=C(c1ccco1)N1CCN(CC(O)Cn2c3ccccc3c3ccccc32)CC1 (configuration not stated),–,–,–,129,–,–,–
COc1cccc(NC(=O)c2ccco2)c1,–,1.0[inhibitor],–,1.0[inhibitor],–,–,–
CCOC(=O)C1(Cc2cccc(OC)c2)CCN(Cc2cccc(OC)c2O)CC1,–,–,–,–,·,·,·
Cc1cc(C)n(-c2ccc(C(=O)NCC(c3ccco3)N3CCCC3)cc2)n1 (configuration not stated),–,·,·,·,·,·,·
Cc1occc1-c1nnc(SC(C)C(=O)Nc2ccccc2F)o1 (configuration not stated),–,·,·,·,·,·,·
COc1ccc(OC2OC3COC(C)(C)OC3C(O)C2NC(C)=O)cc1 (configuration not stated),–,–,24,–,–,–,–
COC(=O)c1c(NC(=O)CN(c2ccccc2)S(C)(=O)=O)sc2c1CCCC2,–,–,–,161,–,–,–
CC(Oc1ccc(Br)cc1)C(=O)Nc1ccc(S(=O)(=O)N(C)C2CCN(C)CC2)cc1 (configuration not stated),–,·,·,·,·,·,·
CCCN(Cc1cc2cc(C)ccc2[nH]c1=O)C(=O)c1cccc([N+](=O)[O-])c1,–,–,–,130.0,–,–,–
Cc1c(Cl)cccc1NC(=O)c1cccnc1,–,–,–,–,·,·,·
O=c1ccc2[n+]([O-])c3ccc(O)cc3oc-2c1,·,50[inhibitor],–,–,–,–,–
Cc1occc1-c1nnc(SCC(=O)Nc2ccc(F)cc2)n1Cc1ccccc1,–,2.0[inhibitor],–,2.0[inhibitor],–,–,–
COc1cc(/C=N\NC(=O)c2ccc(C)nc2)ccc1OC(=O)c1cccc(F)c1,–,–,–,–,·,·,·
Cc1ccc(C(=O)Nc2ccc(Br)c(C(F)(F)F)c2)cc1,–,170,–,–,–,–,–
O=C1N(Cc2cccc(Cl)c2)C[C@@H]2C[C@@H](c3cccc4ncccc34)N3CCC[C@@]123,–,–,–,–,·,·,·
Cc1ccc(NC(=S)NC2CCN(Cc3ccccc3)CC2)cc1,–,–,–,–,·,·,·
SMILES,UBC13 inh,MEKK2 WT-MEK5,MEKK2 mut-MEK5,MEKK3 PB1 HTS,MEKK2wt confirm,MEKK2mut confirm,MEKK3 confirm
Cc1ccc(S(=O)(=O)N2C(=O)CCC2C(N)=O)cc1 (configuration not stated),–,–,–,–,·,·,·
COc1ccccc1CNC(=O)[C@H](Cc1c[nH]c2ccccc12)NC(=O)[C@@H]1Cc2ccccc2CN1,–,–,–,–,·,·,·
Cc1csc(NC(=O)c2sc3nc(-c4cccs4)ccc3c2N)n1,–,66.0[inhibitor],–,–,–,–,–
CN(C(=O)COC(=O)C1CCN(S(=O)(=O)c2cccs2)CC1)c1ccccc1,–,–,–,–,·,·,·
CCOC(=O)c1sc2nc(C)nc(NCCc3ccccn3)c2c1C,–,·,·,·,·,·,·
COc1ccc(CCNC(=O)NCCc2c[nH]c3ccccc23)cc1OC,–,–,–,–,·,·,·
COc1ccccc1N(CN1C(=O)c2ccccc2C1=O)C(=O)c1cccc(C)c1,–,–,–,141,-3.0[inhibitor],–,–
Cc1ccc(C)c(NC(=O)c2cc(-c3ccccc3)nn2-c2ccccc2)c1,–,–,–,60[inhibitor],–,–,–
OC(CN1CCCCC1)Cn1c2ccccc2c2cc(Br)ccc21 (configuration not stated),–,161,35,–,–,–,–
CCOC(=O)C(NC(=O)c1cccc(Cl)c1)(OCc1ccccc1)C(F)(F)F (configuration not stated),–,–,–,–,·,·,·
O=C(C[n+]1ccc(C(=O)NCCCO)cc1)c1cccc(Br)c1,–,–,–,130.0,–,–,–
CCOc1ccc(N2CC(C(=O)NCCCN3CCOCC3)CC2=O)cc1 (configuration not stated),–,3.0[inhibitor],–,2.0[inhibitor],–,–,–
COc1ccc(C(=O)N/C(=C\c2ccc3c(c2)OCO3)C(=O)Nc2cccc(C(=O)O)c2)cc1,–,–,–,–,·,·,·
CCN(CC)CCN(Cc1cc2cc3c(cc2[nH]c1=O)OCO3)C(=S)NCCCN(C)C,–,–,–,–,·,·,·
CCOc1cc(/C=N/NC(N)=O)cc(Br)c1OCC(=O)Nc1ccccc1C,–,–,–,122,–,–,–
CCN(CC)S(=O)(=O)c1cc(C)c(C)cc1Br,–,71[inhibitor],–,61[inhibitor],–,–,–
Cc1ccccc1S(=O)(=O)Cc1ccc(C(=O)NCc2ccccc2)o1,–,–,–,–,·,·,·
CCCc1cc(=O)oc2cc(OCC(=O)NCCCN3CCCC3=O)ccc12,–,–,–,–,·,·,·
Cc1nc(N2CCN(Cc3ccccc3)CC2)c(C#N)c2c1COC(C)(C)C2,–,–,–,79[inhibitor],–,–,–
CC(=O)NC1C(=O)N=C(SC(C)C(=O)Nc2cccc(Cl)c2)NC1=O (configuration not stated),–,–,–,–,·,·,·
O=C(CSc1nnc(CNc2ccc(F)cc2)o1)OC1CCCCC1,–,2.0[inhibitor],–,2.0[inhibitor],–,–,–
CCCc1n[nH]c(=S)n1Cc1ccco1,–,–,–,–,·,·,·
CCOC(=O)C1(Cc2cccc(F)c2)CCN(Cc2nc(CC)[nH]c2C)CC1,–,·,–,71.0[inhibitor],–,–,–
O=c1cc2oc3cc(O)c(O)cc3c(-c3ccccc3[N+](=O)[O-])c-2cc1O,–,–,–,–,·,·,·
